Data as given in PubChem BioAssay (NCATS).
Inconclusive results are not listed. Active and inactive are the calls of the source. The call rests on the fitted dose curve; in most records, active means well fitted inhibition curve with a large enough effect; inconclusive means small, poorly fitted or top-dose-only effect; inactive means flat fitted curve, though single readings scatter.

What was measured:
Assay in all cases: qHTS profiling for inhibitors of Plasmodium falciparum proliferation (AID 504749); further: nearly all actives have a fitted effect of over 60% in size
Conditions in all cases: P. falciparum in erythrocytes, SYBR Green DNA, 72 h; series mostly up to 28.7 µM
CP191 = tested on: CP191
Procedure, shortened: (§1)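 In a 72 h erythrocytic culture (37 C, humidified, 5% CO2) at 2.5% hematocrit and 0.3% starting parasitemia, compounds were tested; SYBR Green I in detergent lysis buffer stained parasite DNA overnight.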

CP192 = tested on: CP192
Procedure, shortened: as §1

CP194 = tested on: CP194
Procedure, shortened: as §1

CP201 = tested on: CP201
Procedure, shortened: as §1

CP203 = tested on: CP203
Procedure, shortened: as §1

CP211 = tested on: CP211
Procedure, shortened: as §1

CP215 = tested on: CP215
Procedure, shortened: as §1

CP217 = tested on: CP217
Procedure, shortened: as §1

CP237 = tested on: CP237
Procedure, shortened: as §1

CP238 = tested on: CP238
Procedure, shortened: as §1

CP247 = tested on: CP247
Procedure, shortened: as §1

CP250 = tested on: CP250
Procedure, shortened: as §1

CP252 = tested on: CP252
Procedure, shortened: as §1

CP256 = tested on: CP256
Procedure, shortened: as §1

CP260 = tested on: CP260
Procedure, shortened: as §1

CP262 = tested on: CP262
Procedure, shortened: as §1

CP265 = tested on: CP265
Procedure, shortened: as §1

CP266 = tested on: CP266
Procedure, shortened: as §1

CP268 = tested on: CP268
Procedure, shortened: as §1

CP269 = tested on: CP269
Procedure, shortened: as §1
Potency means the concentration at half of the fitted maximal effect.

Row | SMILES | Potency (CP191) | Potency (CP192) | Potency (CP194) | Potency (CP201) | Potency (CP203) | Potency (CP211) | Potency (CP215) | Potency (CP217) | Potency (CP237) | Potency (CP238) | Potency (CP247) | Potency (CP250) | Potency (CP252) | Potency (CP256) | Potency (CP260) | Potency (CP262) | Potency (CP265) | Potency (CP266) | Potency (CP268) | Potency (CP269)
1 | O=C(Nc1ccc(Cl)cc1)Nc1ccc(Cl)c(Cl)c1 | 2.82 µM (active) | 9.53 µM (active) | 6.01 µM (active) | 7.57 µM (active) | 4.26 µM (active) | 6.01 µM (active) | 6.75 µM (active) | 2.24 µM (active) | 2 µM (active) | 3.55 µM (active) | 3.98 µM (active) | 3.16 µM (active) | 3.55 µM (active) | 2.24 µM (active) | 2 µM (active) | 5.36 µM (active) | 3.55 µM (active) | 8.49 µM (active) | 4.26 µM (active) | 6.01 µM (active)
2 | CN1CCC(Nc2ncc3ncnc(Nc4ccc(F)c(Cl)c4)c3n2)CC1 | – | – | – | – | – | – | – | 11.2 µM (active) | – | – | – | – | 7.94 µM (active) | – | – | inactive | – | – | – | –
3 | Nc1ncnc2nc[nH]c12 | inactive | inactive | inactive | inactive | inactive | inactive | inactive | inactive | inactive | inactive | inactive | inactive | inactive | inactive | inactive | inactive | inactive | inactive | inactive | inactive
4 | Nc1ccc2cc3ccc(N)cc3nc2c1 | – | – | – | – | – | – | – | – | 12.6 µM (active) | – | – | – | – | – | 8.91 µM (active) | inactive | – | – | – | –
5 | CCCCCCCCCCCCCC[N+](C)(C)C | 4.47 µM (active) | 6.01 µM (active) | 6.75 µM (active) | 12 µM (active) | 6.75 µM (active) | 6.01 µM (active) | 8.49 µM (active) | 8.91 µM (active) | 5.01 µM (active) | 3.98 µM (active) | 3.98 µM (active) | 5.62 µM (active) | 7.08 µM (active) | 7.94 µM (active) | 3.98 µM (active) | 4.78 µM (active) | 8.91 µM (active) | 10.7 µM (active) | 8.49 µM (active) | 5.36 µM (active)
6 | CC(NCCC(c1ccccc1)c1ccccc1)c1ccccc1 (configuration not stated) | 10 µM (active) | – | 15.1 µM (active) | – | – | – | – | 8.91 µM (active) | 10 µM (active) | – | 7.94 µM (active) | – | 10 µM (active) | 12.6 µM (active) | 10 µM (active) | inactive | – | – | 13.5 µM (active) | 16.9 µM (active)
